Results filed as inconclusive are left out. Active and inactive are the calls of the source. Unless noted, the call rests on the fitted dose curve; in most records, active means well fitted curve in the direction sought with a large enough effect in the repeat runs; inconclusive means weak or mixed curves; inactive means no such curve, though single readings can be large; an effect the other way counts as inactive or inconclusive.
Tests used:
[1] = A CellTox Green Cytotoxicity Assay to monitor cytotoxicity in HEK293 cells - 32 hour (AID 1224881); further: nearly all actives have a fitted effect of over 40% in size
Outline: (§1)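 HEK293 cells premixed with CellTox Green dye were seeded at 600 cells/well and left 5 h at 37 C/5% CO2 before pin transfer of 23 nL compound in DMSO. Fluorescence from dye bound to dead-cell DNA was read during 40 h treatment.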

[2] = A CellTox Green Cytotoxicity Assay to monitor cytotoxicity in HepG2 cells - 0 hour (AID 1224882); further: nearly all actives have a fitted effect of over 35% in size
Outline: (§2)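 HepG2 cells were seeded together with the CellTox Green dye at 600 cells/well, left 5 h at 37 C/5% CO2, then given compounds in DMSO. Fluorescence from dye bound to dead-cell DNA was read repeatedly over 40 h of treatment at 37 C.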

[3] = A CellTox Green Cytotoxicity Assay to monitor cytotoxicity in HepG2 cells - 32 hour (AID 1224883); further: nearly all actives have a fitted effect of over 50% in size
Outline: as §2

[4] = A CellTox Green Cytotoxicity Assay to monitor cytotoxicity in HEK293 cells - 8 hour (AID 1224884); further: nearly all actives have a fitted effect of over 35% in size
Outline: as §1

[5] = qHTS RealTime-Glo MT Cell Viability Assay in HepG2 cells - 16 hour (AID 1224885); further: nearly all actives have a fitted effect of over 50% in size
Outline: (§3)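 HepG2 suspension premixed with RealTime-Glo reagents is plated at 600 cells per well and left 5 h at 37 C/5% CO2. Compounds in DMSO then go in, and bioluminescence reflecting viable cell number is recorded over 40 h.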

[6] = qHTS RealTime-Glo MT Cell Viability Assay in HEK293 cells - 24 hour (AID 1224886); further: top concentration of the series differs between compounds; nearly all actives have a fitted effect of over 50% in size
Outline: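 Reads taken at 0, 8, 16, 24, 32 and 40 h from the same wells. HEK293 cells (600/well) carried RealTime-Glo reagents from seeding, with compound added after a 5 h settle at 37 C.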

[7] = qHTS RealTime-Glo MT Cell Viability Assay in HEK293 cells - 8 hour (AID 1224887); further: top concentration of the series differs between compounds; nearly all actives have a fitted effect of over 50% in size
Outline: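 HEK293 cells mixed with RealTime-Glo reagents (NanoLuc plus cell-permeant prosubstrate) at 600 cells/well, preincubated 5 h at 37 C/5% CO2, then given 23 nL compound in DMSO. Nonlytic luminescence from viable cells was read at 0, 8, 16, 24, 32 and 40 h.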

[8] = A CellTox Green Cytotoxicity Assay to monitor cytotoxicity in HEK293 cells - 16 hour (AID 1224888); further: nearly all actives have a fitted effect of over 35% in size
Outline: as §1

[9] = qHTS RealTime-Glo MT Cell Viability Assay in HepG2 cells - 0 hour (AID 1224889); further: nearly all actives have a fitted effect of over 50% in size
Outline: as §3

[10] = A CellTox Green Cytotoxicity Assay to monitor cytotoxicity in HepG2 cells - 8 hour (AID 1224890); further: nearly all actives have a fitted effect of over 45% in size
Outline: as §2

[11] = qHTS assay to identify small molecule antagonists of the estrogen receptor alpha (ER-alpha) signaling pathway using the BG1 cell line in the presence of 0.1 nM 17-beta-estradiol - cell viability counter screen (AID 1259241); further: nearly all actives have a fitted effect of over 40% in size
Outline: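 Live-cell protease activity (CellTiter-Fluor fluorescence, 30 min) was read in the same wells after VM7Luc4E2 cells had been exposed to compounds with 0.1 nM 17beta-estradiol for 22 hr at 37C.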

[12] = qHTS assay to identify small molecule antagonists of the androgen receptor (AR) signaling pathway using the MDA cell line in the presence of 0.5 nM R1881 - cell viability counter screen (AID 1259242); further: nearly all actives have a fitted effect of over 45% in size
Outline: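 MDA-kb2 cells (human breast carcinoma, stably carrying MMTV-luciferase reporter) were exposed to compounds with 0.5 nM R1881 (final) for 16 hr at 37C, 0% CO2; viability then read as live-cell protease fluorescence (CellTiter-Fluor, 30 min) in the same wells.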

[13] = biological target: Androgen receptor (Homo sapiens) (UniProt P10275); assay: qHTS assay to identify small molecule antagonists of the androgen receptor (AR) signaling pathway using the MDA cell line in the presence of 0.5 nM R1881 (AID 1259243); further: nearly all actives have a fitted effect of over 50% in size
Androgen receptor (Homo sapiens), sequence (P10275 whole entry, looked up): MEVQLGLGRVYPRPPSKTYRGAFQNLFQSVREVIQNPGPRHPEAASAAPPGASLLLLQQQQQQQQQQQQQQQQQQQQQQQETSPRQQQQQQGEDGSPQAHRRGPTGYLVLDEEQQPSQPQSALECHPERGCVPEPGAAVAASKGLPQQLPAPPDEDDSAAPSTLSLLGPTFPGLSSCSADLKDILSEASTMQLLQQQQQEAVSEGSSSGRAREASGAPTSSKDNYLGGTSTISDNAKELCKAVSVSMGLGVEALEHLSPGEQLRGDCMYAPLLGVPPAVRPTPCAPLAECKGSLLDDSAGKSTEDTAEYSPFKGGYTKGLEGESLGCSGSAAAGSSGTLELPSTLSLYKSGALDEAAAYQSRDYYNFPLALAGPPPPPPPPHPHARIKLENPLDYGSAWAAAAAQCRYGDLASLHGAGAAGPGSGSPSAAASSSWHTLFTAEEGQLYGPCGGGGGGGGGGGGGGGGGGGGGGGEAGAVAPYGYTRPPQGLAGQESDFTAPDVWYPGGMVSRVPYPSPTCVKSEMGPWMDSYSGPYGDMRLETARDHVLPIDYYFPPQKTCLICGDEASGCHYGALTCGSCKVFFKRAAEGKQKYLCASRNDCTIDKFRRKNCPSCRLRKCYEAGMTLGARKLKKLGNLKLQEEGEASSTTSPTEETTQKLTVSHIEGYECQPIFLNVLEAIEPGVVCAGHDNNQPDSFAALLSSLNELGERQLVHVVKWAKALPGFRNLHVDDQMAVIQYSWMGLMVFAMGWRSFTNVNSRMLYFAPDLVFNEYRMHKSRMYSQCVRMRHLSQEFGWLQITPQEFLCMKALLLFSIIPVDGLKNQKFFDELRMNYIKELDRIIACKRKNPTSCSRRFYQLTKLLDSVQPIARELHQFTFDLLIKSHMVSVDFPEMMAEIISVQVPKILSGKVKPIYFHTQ
Outline: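 MDA-kb2 human breast carcinoma cells carrying an MMTV-luciferase reporter (AR- and GR-responsive) were plated, rested 5 hr at 37C, dosed with compounds, then stimulated with 0.5 nM R1881 (final) for 16 hr; luminescence was read after ONE-Glo.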

[14] = biological target: Estrogen receptor (Homo sapiens) (UniProt P03372); assay: qHTS assay to identify small molecule antagonists of the estrogen receptor alpha (ER-alpha) signaling pathway using the BG1 cell line in the presence of 0.1 nM 17-beta-estradiol (AID 1259244); further: nearly all actives have a fitted effect of over 50% in size
Estrogen receptor (Homo sapiens), sequence (P03372 whole entry, looked up): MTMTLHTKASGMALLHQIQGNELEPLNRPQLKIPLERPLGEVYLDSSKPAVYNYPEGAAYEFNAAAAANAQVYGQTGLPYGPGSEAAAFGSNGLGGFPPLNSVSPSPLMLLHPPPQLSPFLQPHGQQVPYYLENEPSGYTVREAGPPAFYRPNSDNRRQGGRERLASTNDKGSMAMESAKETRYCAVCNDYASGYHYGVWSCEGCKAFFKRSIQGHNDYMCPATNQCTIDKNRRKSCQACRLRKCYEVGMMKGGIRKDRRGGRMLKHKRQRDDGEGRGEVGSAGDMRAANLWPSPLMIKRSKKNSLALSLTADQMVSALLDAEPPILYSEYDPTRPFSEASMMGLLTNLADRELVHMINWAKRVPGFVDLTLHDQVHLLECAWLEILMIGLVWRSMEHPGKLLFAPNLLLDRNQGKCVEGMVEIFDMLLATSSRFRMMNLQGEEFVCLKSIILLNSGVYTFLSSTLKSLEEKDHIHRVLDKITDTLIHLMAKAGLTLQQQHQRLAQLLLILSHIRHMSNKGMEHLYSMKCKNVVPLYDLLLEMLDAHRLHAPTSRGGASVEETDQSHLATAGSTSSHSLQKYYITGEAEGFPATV
Outline: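 VM7Luc4E2 cells (endogenous full-length ER-alpha, stable 4xERE-luciferase) were grown 5 days in phenol red-free medium with charcoal-stripped FBS, then exposed 22 h at 37C to compounds plus 0.1 nM (final) 17beta-estradiol; ONE-Glo luminescence read-out.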

[15] = qHTS assay to identify small molecule phospholipidosis (PLD) inducers (AID 1259344; active means well fitted curve in the direction sought with a large enough effect; an effect the other way counts as inactive or inconclusive)
Outline: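 HepG2 cells on collagen I, attached 4 h at 37 C, were co-treated with compound and LipidTOX Red dye for 24 h at 37 C, then fixed with paraformaldehyde plus Hoechst 33342 and imaged by high-content microscopy for phospholipid accumulation.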

[16] = qHTS assay to identify small molecule HDAC inhibitors (AID 1259364); further: top concentration of the series differs between compounds; nearly all actives have a fitted effect of over 45% in size
Outline: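 Wild-type HCT-116 cells were plated overnight, exposed to compounds for 2 h at 37 °C, then given HDAC-Glo class I/II luminogenic reagent for 30 min at room temperature before luminescence was read.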

[17] = qHTS assay to identify small molecule HDAC inhibitors - cell viability counter screen (AID 1259365)
Outline: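 HCT-116 (wild type), 1,500 cells/well, overnight 37C/5% CO2; compound in DMSO 2hr; CellTiter-Glo 30min RT; luminescence read.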

[18] = qHTS assay to identify small molecule agonists of the sonic hedgehog signaling (Shh) pathway - cell viability counter screen (AID 1259366); further: nearly all actives have a fitted effect of over 50% in size
Outline: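 CellTiter-Fluor fluorescence read-out, 1 hr at 37C, added after 23hr compound exposure. Cells: 3T3 Gli1-Luc, an NIH/3T3 clone with stably integrated Gli1-Luc reporter, plated 4hr before compound.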

[19] = qHTS assay to identify small molecule agonists of the sonic hedgehog signaling (Shh) pathway (AID 1259368; calls by dose curve; further: series mostly up to about 92 µM; nearly all actives have a fitted effect of over 15% in size)
Outline: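 NIH/3T3-derived 3T3Gli1-Luc cells carrying a stably integrated Gli1 response element–firefly luciferase reporter were plated, left 4 hr at 37 C, then given compounds in DMSO for 24 hr. Luminescence was read 30 min after adding luciferase reagent.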

[20] = qHTS assay to identify small molecule antagonists of the sonic hedgehog signaling (Shh) pathway - cell viability counter screen (AID 1259367); further: nearly all actives have a fitted effect of over 55% in size; further: potency means the concentration at half of the fitted maximal effect
Outline: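 NIH/3T3-derived Gli1-Luc reporter cells (2,000 per well) rested 4 hr at 37 C, then received DMSO compounds plus conditioned medium. After 23 hr of treatment, CellTiter-Fluor was added for 1 hr at 37C and fluorescence read.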

Measured: Potency

c1cc2c(c(N3CCNCC3)c1)OCCO2
not listed: [20]
inactive: all other assays above

N#Cc1ccncc1
not listed: [13] | [15] | [20]
inactive: all other assays above

CCCCP(CCCC)CCCC
not listed: [13] | [15]
inactive: all other assays above

CCC(=O)c1ccccc1
not listed: [15]
inactive: all other assays above

O=C(O)C(Br)CBr (stereo not given)
not listed: [13] | [15] | [19] | [20]
inactive: all other assays above

CCN(CC)c1nc(C)cc(OP(=S)(OC)OC)n1
not listed: [13] | [15]
inactive: all other assays above

CCN(Cc1ccc(Cl)nc1)/C(=C/[N+](=O)[O-])NC
not listed: [13]
inactive: all other assays above

Cc1nc(N)nc(N)n1
not listed: [15]
inactive: all other assays above

CC(C)CC#N
active: [20] 27.9 µM
not listed: [15] | [18] | [19]
inactive: all other assays above

CCOP(=S)(OCC)Oc1ncn(-c2ccccc2)n1
not listed: [15] | [19]
inactive: all other assays above

COc1cc(OC)nc(NC(=O)NS(=O)(=O)c2ncccc2C(=O)N(C)C)n1
not listed: [13] | [15]
inactive: all other assays above

Cc1cnc[nH]1
not listed: [14] | [15]
inactive: all other assays above

CCOC(=O)CP(=O)(OCC)OCC
not listed: [13] | [15]
inactive: all other assays above

CNNC
not listed: [13] | [15]
inactive: all other assays above

C1CCC(C2CCCCC2)CC1
not listed: [13] | [15]
inactive: all other assays above

Source: PubChem BioAssay (Tox21)
